Hits are enriched below; roughly 3% of the tested compounds scored in any of these assays.
USP1 inh: Inhibitors of USP1/UAF1: Primary Screen; recombinant USP1/UAF1, Ub-Rhodamine cleavage fluorescence; Ubiquitin carboxyl-terminal hydrolase 1 (Homo sapiens), O94782; Potency, µM (top dose mostly 57.1 µM), for the others: at the highest dose activity change, negative = inhibition, most hits filed as inhibitors; 0.23% of 390,000 active; also: % is scaled to controls: 0 for no effect and ±100 for the full control effect; nearly all actives have a fitted effect of over 60% in size
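In this screen, compounds sit with the deubiquitinase complex (1nM) for 15 min at room temperature before Ub-Rho is added at 150nM final. Fluorescence rise is then followed for 6 reads every 60 seconds.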
PLK1 PBD block: qHTS for Inhibitors of PLK1-PDB (polo-like kinase 1 - polo-box domain): Primary Screen | Serine/threonine-protein kinase PLK1 (Homo sapiens), P53350 | Plk1 PBD binding of FITC phosphopeptide, fluorescence polarization | Potency, µM, for the others: max response, negative = inhibition, hits mostly inhibitors | 2.8% of 360,000 active | AID 720504, 2013; also: series mostly up to about 57 µM; % is scaled to controls: 0 for no effect and ±100 for the full control effect; nearly all actives have a fitted effect of over 65% in size
Target sequence (P53350 whole entry, looked up, the tested form may be a part): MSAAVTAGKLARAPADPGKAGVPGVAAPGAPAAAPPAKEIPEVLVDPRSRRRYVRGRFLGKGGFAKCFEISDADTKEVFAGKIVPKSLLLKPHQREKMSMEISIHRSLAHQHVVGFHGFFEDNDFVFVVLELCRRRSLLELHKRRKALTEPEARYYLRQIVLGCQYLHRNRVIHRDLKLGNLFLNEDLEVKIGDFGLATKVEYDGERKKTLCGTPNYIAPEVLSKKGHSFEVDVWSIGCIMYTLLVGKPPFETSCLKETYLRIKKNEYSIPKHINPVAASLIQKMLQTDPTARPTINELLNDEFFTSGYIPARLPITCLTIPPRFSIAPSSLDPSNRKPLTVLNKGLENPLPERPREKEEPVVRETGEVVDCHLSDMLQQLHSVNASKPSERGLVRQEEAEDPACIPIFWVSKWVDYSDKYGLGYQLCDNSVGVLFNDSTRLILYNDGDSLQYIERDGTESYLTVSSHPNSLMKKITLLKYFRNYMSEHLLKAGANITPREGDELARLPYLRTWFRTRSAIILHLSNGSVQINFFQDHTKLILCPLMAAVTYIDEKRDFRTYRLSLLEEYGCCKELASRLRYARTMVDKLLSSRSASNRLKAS
VDR inhibitor: Inhibitors of the vitamin D receptor (VDR): qHTS. Vitamin D3 receptor (Homo sapiens), P11473. VDR-SRC2-3 peptide fluorescence polarization, 2 h. Potency, µM, inactives show max response, negative = inhibition, usual class: inhibitors. 0.93% of 400,000 active. AID 504847, 2011; also: % is scaled to controls: 0 for no effect and ±100 for the full control effect
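Two reagent solutions held at 4 deg C in the dark were dispensed, compounds pinned at 23 nl, and the mixture incubated 2 h at room temperature. Read-out: fluorescence polarization of VDR–SRC2-3 peptide binding.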
KAT2A inh: qHTS Assay for Inhibitors of GCN5L2; GCN5L2 HAT assay, ThioGlo1 CoA-SH fluorescence; Potency, µM (highest dose often 58.9 µM), for inactives: at the highest dose activity change, negative = inhibition, hits mostly inhibitors; 0.21% of 390,000 active; AID 504327, 2011; also: % is scaled to controls: 0 for no effect and ±100 for the full control effect
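Fluorescence readout, Ex340nm/Em540nm: ThioGlo1 (50uM final) reacts with free CoA thiol released as 20nM GCN5L2 acetylates H3(1-25) peptide (75uM) using acetyl-CoA (70uM). Compound and enzyme sat 15 min beforehand; 20 min room-temperature reaction.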
TSG101-PTAP inh: qHTS Assay for Iinhibitors of HIV-1 Budding by Blocking the Interaction of PTAP/TSG101; Tumor susceptibility gene 101 protein (Homo sapiens), Q99816; Fluorescence polarization, FITC-PTAP peptide / Tsg101 binding; Potency, µM (titrated, usually from 115 µM), for inactives: at the highest dose activity change, negative = inhibition, most hits filed as inhibitors; 340,000 tested, under 10 active; AID 493005, 2010; active = well fitted inhibition curve with a large enough effect in the main read-out, with a control signal flat, not every such curve was filed as active; inconclusive = small, poorly fitted or top-dose-only effect, or effect the other way, or a change in a side signal; inactive = no such curve, though single readings can be large or run the other way; also: % of control where 0% means no effect
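FP read-out: FITC-PTAP peptide, 50 nM final, binding Tsg101 binding domain, 10 uM final; 20 min, r.t.; 10 mM HEPES pH 7.5, 0.15 M NaCl, 0.01% Tween 20, 3 mM EDTA, 0.1 mM TCEP.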
Starred values were filed as active, the others as inactive; u = inconclusive; x = not tested or not shown; [ ] = dose if it differs, or a comment. Unless noted, calls follow the shape of the dose curve; as a rule, active = well fitted curve in the direction sought with a large enough effect; inconclusive = small, poorly fitted or top-dose-only effect, or another doubt; inactive = no such curve, though single readings can be large; an effect the other way counts as inactive or inconclusive. Potency is read from the fitted curve at half-maximal effect.

SMILES	USP1 inh	PLK1 PBD block	VDR inhibitor	KAT2A inh	TSG101-PTAP inh
CCc1ccccc1N(CC)C(=O)Cn1nc(Cc2ccncc2)c2ccccc2c1=O	3.0%	x	-18.5%	-8.5%	x
CCCCCOc1ccc(C(=O)CCN2CCOCC2)cc1	-21.6%	29.9µM*	u	-2.4%	-1.1%
CCc1[nH]c(=S)c(C#N)c2c1CCCC2	-3.6%	26.7µM*	u	-9.2%	-3.9%
CC(=O)[C@H]1[C@@H]2C(=O)N(c3cccc(Cl)c3)C(=O)[C@@H]2[C@H]2c3ccccc3C=CN21	10µM*	u	7.1%	-14.8%	-13.2%
CCc1cccc(NC(=O)C2Cc3ccccc3N2C(=O)c2ccccc2)c1 (stereo unspecified)	3.5%	x	7.5%	0.8%	x
O=C(NC(=S)Nc1nc(-c2ccc(Cl)cc2)cs1)c1cccs1	-19.3%	10.6µM*	u	-2.9%	-5.4%
COc1ccccc1N1CCN(C(=O)c2ccc3nc(-c4ccco4)c(-c4ccco4)nc3c2)CC1	-24.2%	-3.2%	2.3%	u	-7.1%
COc1ccccc1OCC(=O)Nc1ncc(C)s1	-16.1%	-11.2%	8.3%	-2.7%	-2.1%
C[C@H]1CCC2[C@](C)(CO)[C@@H](O)CC[C@]2(C)[C@@]12CCC(CO)(CCO)O2 (stereo partly specified)	-15.3%	-0.6%	6.0%	1.8%	-5.2%
CN(Cc1ccco1)C(=O)CC[C@H]1O[C@@H](n2ccc(=O)[nH]c2=O)[C@H](O)[C@@H]1O	x	-13.0%	x	x	x
O=C(Nc1cccc(Cl)c1Cl)Nn1cnnc1	-11.9%	-7.8%	-15.4%	-21.4%	3.1%
CSc1ncc(C(=O)Nc2cccc(C)c2C)c(-c2ccccc2)n1	8.2%	x	-3.5%	0.4%	x
Cn1cc(Cl)c(C(=O)NC(=S)Nc2sc3c(c2C#N)CCCCC3)n1	11.2%	11.9µM*	u	-11.5%	-5.8%
Cc1ccccc1C1CC(=O)Oc2ccc(C(C)(C)C)cc21 (stereo unspecified)	x	x	-3.7%	1.6%[88.6 µM]	x
COc1cc(NC(=S)N2CCCC(CO)C2)cc(OC)c1 (stereo unspecified)	-4.3%	21.2µM*	6.9%	2.7%	-1.1%
S=C(NNc1ccnc2cc(Cl)ccc12)Nc1ccc(Cl)cc1Cl	-26.9%	u	79.4µM*	-4.4%	-4.0%
FC(F)(F)c1cc(N2CCOCC2)nc(-c2ccccc2)n1	-10.7%	26.7µM*	u	0.0%	-7.2%
CC(C)c1ccc(Nc2c([N+](=O)[O-])c(=O)n(C)c3ccccc23)cc1	-29.9%	5.4%	-8.1%	-11.0%	-4.4%
C[C@H](NC(=O)[C@@H]1Cc2ccccc2CN1)C(=O)NCC1CCCO1 (stereo partly specified)	-24.0%	29.9µM*	-18.7%	-3.2%	-3.9%
O=C(NCc1cccnc1)c1ccc(-c2ccc(Cl)cc2)o1	-17.7%	-1.2%	-8.9%	-2.3%	-4.1%
CCCN1C(=O)c2ccccc2NC1c1ccc(Cl)c(Cl)c1 (stereo unspecified)	-24.0%	21.2µM*	u	-0.9%	-3.5%
COc1ccc(OC)c(-c2cc(C(=O)Nc3sc4c(c3C#N)CCC(C)C4)c3ccccc3n2)c1 (stereo unspecified)	-13.2%	-6.1%	11.9%	0.6%	-4.8%
CCOC(=O)N1CCc2c(sc3c2c(=O)n(Cc2ccccc2)c(=O)n3Cc2cccc(Cl)c2)C1	-12.9%	x	-18.5%	1.2%	x
Clc1ccccc1C1CC(c2ccccc2)=Nc2ccccc2N1 (stereo unspecified)	50.1µM*	4.8%	16.9%	-6.6%	u
CNC(=S)N(Cc1ccc(OC)cc1)Cc1cc2ccc(C)cc2[nH]c1=O	1.0%	23.8µM*	2.9%	0.9%	-5.1%
CCN(c1ccccc1)C1SC(=O)N(c2ccccc2)C1=O (stereo unspecified)	x	x	-2.4%	x	x
CC[C@H](C)[C@H](NC(=O)[C@H](Cc1ccc(O)cc1)NC(=O)[C@H](CCCNC(=N)N)NC(=O)[C@H](CCCNC(=N)N)NC(=O)[C@H](CC(C)C)NC(=O)[C@H](CC(=O)O)NC(=O)[C@H](C)NC(=O)[C@H](C)NC(=O)[C@H](Cc1ccc(O)cc1)NC(=O)[C@H](CCC(N)=O)NC(=O)[C@H](C)NC(=O)[C@H](CCSC)NC(=O)[C@H](CCC(N)=O)NC(=O)[C@H](CCC(=O)O)NC(=O)[C@@H]1CCCN1C(=O)[C@@H](NC(=O)[C@H](C)NC(=O)[C@H](CC(N)=O)NC(=O)[C@H](CC(=O)O)NC(=O)CNC(=O)[C@@H]1CCCN1C(=O)[C@H](Cc1ccc(O)cc1)NC(=O)[C@@H](NC(=O)[C@@H]1CCCN1C(=O)[C@H](CCC(=O)O)NC(=O)[C@H](CC(C)C)NC(=O)[C@@H]1CCCN1C(=O)[C@H](C)N)C(C)C)[C@@H](C)O)C(=O)N[C@@H](CC(N)=O)C(=O)N[C@@H](CCSC)C(=O)N[C@@H](CC(C)C)C(=O)N[C@H](C(=O)N[C@@H](CCCNC(=N)N)C(=O)N1CCC[C@H]1C(=O)N[C@@H](CCCNC(=N)N)C(=O)N[C@@H](Cc1ccc(O)cc1)C(N)=O)[C@@H](C)O	x	x	x	50.5%	x
N/C(=N\NC(=O)c1cccs1)c1cc2cc(Cl)ccc2oc1=O	-11.7%	23.8µM*	-30.0%	-0.7%	0.8%
O=C(COc1ccccc1)NCc1ccc2c(c1)CCN2C(=O)c1ccc(Cl)cc1	6.4%	x	-2.5%	-12.1%	x
Cc1cc(C(=O)COC(=O)c2cc(O)c3ccccc3c2O)c(C)n1CC1CCCO1 (stereo unspecified)	u	8.44µM*	70.8µM*	-7.7%	-4.4%
